The nature of experiment [1]: HepG2 liver cancer cell viability effects, profiling panel, resazurin fluorescence, 24 h, PK04 Diversity Set (AID 1172). Further: test concentration not given here. As to conditions: higher = more signal. (In general: The colour change of resazurin is a common sign of viable cells or microbes.)
Experiment [2] can be described thus: basal S. cerevisiae growth modulation, no modifier, primary screen, OD600, strain BY4716, 24 h, basal condition (AID 1173). As to conditions: OD600, 24 h, higher = more signal, called active from +8 up or from −8 down.
Experiment [3] in a line: MM1S myeloma cell viability, profiling panel, resazurin fluorescence, basal, 24 h, PK04 Diversity Set (AID 1174). Further: test concentration not given here. The settings on record: higher = more signal, called active from +8 up or from −8 down.
Experiment [4] deals with Dihydroorotate dehydrogenase (quinone), mitochondrial (Plasmodium falciparum (isolate 3D7)) (UniProt Q08210). Description: PfDHODH enzyme inhibitors, primary screen, biochemical, C-terminal His tag, absorbance 600 nm (AID 1175).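 Further: recombinant parasite enzyme with a five histidine tag at its C terminus; test concentration not given here.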 The settings on record: DCIP absorbance 600 nm, higher = more signal, called active from +8 up or from −8 down.
Chain of Dihydroorotate dehydrogenase (quinone), mitochondrial (Plasmodium falciparum (isolate 3D7)) (Q08210 whole entry, looked up): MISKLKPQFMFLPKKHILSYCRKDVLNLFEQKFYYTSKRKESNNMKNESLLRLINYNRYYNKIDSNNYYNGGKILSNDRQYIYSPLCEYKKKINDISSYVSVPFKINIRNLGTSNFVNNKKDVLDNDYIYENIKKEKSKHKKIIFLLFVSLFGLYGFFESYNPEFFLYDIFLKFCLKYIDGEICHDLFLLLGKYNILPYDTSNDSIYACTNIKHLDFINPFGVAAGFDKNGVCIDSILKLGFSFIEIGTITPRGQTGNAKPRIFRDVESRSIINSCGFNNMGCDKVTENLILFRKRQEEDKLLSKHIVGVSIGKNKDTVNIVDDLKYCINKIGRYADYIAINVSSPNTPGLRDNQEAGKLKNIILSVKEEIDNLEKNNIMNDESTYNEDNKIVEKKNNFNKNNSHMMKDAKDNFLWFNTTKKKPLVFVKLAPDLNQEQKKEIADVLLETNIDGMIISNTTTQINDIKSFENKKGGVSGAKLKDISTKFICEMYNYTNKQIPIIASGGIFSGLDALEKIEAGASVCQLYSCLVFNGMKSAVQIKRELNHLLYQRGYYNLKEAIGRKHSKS
Experiment [5] in a line: P. aeruginosa biofilm formation inhibitors, primary screen, strain PAO1, LB-PBS medium, absorbance 600 nm (AID 1176). Further: test concentration not given here. The settings on record: P. aeruginosa PAO1 growth/biofilm, A600, 12 h; higher = more signal.
The nature of experiment [6]: S. cerevisiae RM11-1a growth modifiers, primary screen, strain RM11-1a, OD600, basal, 24 h (AID 1177).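 Further: cultures grown under basal conditions with no added stressor; test concentration not given here.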 The settings on record: OD600, 24 h, higher = more signal, called active from +8 up or from −8 down.
The nature of experiment [7]: E. coli acrAB mutant growth effects, primary screen, E. coli filamentation inducers, strain DRC39, OD650, 24 h (AID 1178).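 Further: growth measured as culture turbidity by optical density at 650 nm; test concentration not given here.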 As to conditions: higher = more signal, called active from +8 up or from −8 down.
Experiment [8] in a line: E. coli acrAB mutant growth effects, primary screen, E. coli filamentation inducers, strain DRC39, OD650, 48 h (AID 1179).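 Further: screen aims at cell division blockers that make cells filament.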 As to conditions: E. coli DRC39 delta-acrAB growth, higher = more signal, called active from +8 up or from −8 down.
Experiment [9] in a line: RPMI8226 myeloma cell viability, profiling panel, resazurin fluorescence, basal, 24 h, PK04 Diversity Set (AID 1180).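 Further: RPMI8826 multiple myeloma cell line at 5000 cells per well; test concentration not given here.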 The settings on record: higher = more signal.
Experiment [10] has as its target E3 ubiquitin-protein ligase XIAP (Homo sapiens) (UniProt P98170). Description: XIAP binders, primary screen, biophysical, small-molecule microarray, fluorescence 635 nm (AID 1181).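 Further: score merges 667 nm emission and signal to noise over triplicate slides.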 The settings on record: small-molecule microarray binding, higher = more signal.

We go through 12 molecules from PubChem BioAssay.

The source made the active and inactive calls. Unless noted, how the calls were made is not given here.

Chain of E3 ubiquitin-protein ligase XIAP (Homo sapiens) (P98170 whole entry, looked up): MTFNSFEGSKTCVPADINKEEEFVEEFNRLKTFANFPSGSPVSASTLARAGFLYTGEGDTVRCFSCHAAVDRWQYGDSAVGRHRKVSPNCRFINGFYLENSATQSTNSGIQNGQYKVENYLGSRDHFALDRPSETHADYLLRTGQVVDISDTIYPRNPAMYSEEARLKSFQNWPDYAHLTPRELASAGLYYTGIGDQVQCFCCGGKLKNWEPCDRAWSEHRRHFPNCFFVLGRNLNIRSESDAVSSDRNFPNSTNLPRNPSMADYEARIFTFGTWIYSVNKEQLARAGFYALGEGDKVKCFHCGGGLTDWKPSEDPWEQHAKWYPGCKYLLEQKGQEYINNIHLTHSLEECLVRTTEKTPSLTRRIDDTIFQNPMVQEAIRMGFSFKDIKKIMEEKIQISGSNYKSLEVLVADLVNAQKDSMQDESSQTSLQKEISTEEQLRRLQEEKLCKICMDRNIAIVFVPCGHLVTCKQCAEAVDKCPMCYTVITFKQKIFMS

Regarding `Cc1cc2c(nc1C)CCCN2CC(O)CN1CCCc2nc(C)c(C)cc21`, the z-score in experiment [1] is 0.269; in experiment [2] it was 0.0477 (inactive); in experiment [3], -0.644 (inactive); in experiment [5], 0.979 (inactive); in experiment [6], 0.255 (inactive); in experiment [7] it was -0.494 (inactive). Further, the z-score is -0.242 (inactive) in experiment [8] and 0.399 in [9]. Also, the composite z-score was 0.0382 (inactive) in [4] and 1.12 in experiment [10].
In the case of `CCOC(=O)[C@H](CC(C)C)NC(=O)CCC1CC(OC(=O)NCc2ccc3c(c2)OCO3)CC2(CCCC(COC(=O)NCc3cccc(C(F)(F)F)c3)O2)O1` (stereo not given in full), the z-score in experiment [1] was -0.54; in experiment [2], 0.3 (inactive); in experiment [3], 0.639 (inactive); in [5], -0.0691 (inactive); in experiment [6], 0.683 (inactive); in experiment [7], -0.718 (inactive). Moreover, the values for the z-score in [8] and in experiment [9] were -0.0974 (inactive) and 0.328, respectively. In addition, the composite z-score in experiment [4] was 0.0645 (inactive); in experiment [10], -0.148.
Regarding `O=C(NN=C1C[C@@H](O)[C@@H](O)[C@@H]2[C@@H]3C(=O)N(C4CCCCC4)C(=O)[C@@H]3CC[C@H]12)OCc1ccccc1`, the z-score in experiment [1] was -0.383; in [2] it was 0.112 (inactive); in [3], -0.531 (inactive); in experiment [5] it was 0.307 (inactive); in [6] it was -0.182 (inactive); in experiment [7] it was 0.061 (inactive). Further, the z-score is -0.0133 (inactive) in experiment [8] and -0.901 in [9]. Besides, the composite z-score in experiment [4] was -0.135 (inactive); in [10], 0.0942.
As to `CCOC(=O)NN=C1C[C@@H](O)[C@@H](O)[C@@H]2[C@@H]3C(=O)N([C@@H](C)c4ccccc4)C(=O)[C@@H]3CC[C@@H]12`, the z-score is 0.13 in experiment [1]; -0.608 (inactive) in experiment [2]; -0.371 (inactive) in experiment [3]; -0.72 (inactive) in experiment [5]; -0.645 (inactive) in [6]; -0.654 (inactive) in [7]. Moreover, the z-score is -0.23 (inactive) in [8] and -0.436 in experiment [9]. Also, the composite z-score was -0.0776 (inactive) in [4] and -0.202 in experiment [10].
Turning to `CC(C)=CCCC(C)=CCON=C1C[C@@H](O)[C@@H](O)[C@@H]2[C@@H]3C(=O)N(C(C)(C)C)C(=O)[C@@H]3CC[C@@H]12`, the z-score in experiment [1] was -0.976; in [2], -0.0139 (inactive); in experiment [3], 0.408 (inactive); in [5] it was 1.23 (inactive); in [6], -0.0348 (inactive); in [7], -0.106 (inactive). Further, the z-score is -1.26 (inactive) in experiment [8] and -0.11 in experiment [9]. For the same molecule, the composite z-score in experiment [4] is 0.661 (inactive); in experiment [10] it was -0.172.
On to `CC(CCN1CCCCc2nc(C)c(C)cc21)=NOC[C@@H](O)COCc1ccco1`, for which the z-score was -0.862 in experiment [1]; -0.0954 (inactive) in experiment [2]; -0.399 (inactive) in [3]; -0.16 (inactive) in experiment [5]; 0.0681 (inactive) in [6]; -0.0051 (inactive) in experiment [7]. Also, the z-score is 0.562 (inactive) in [8] and -0.688 in experiment [9]. Also, the composite z-score in experiment [4] was -0.441 (inactive); in experiment [10], 0.0251.
Take `CCOC(=O)C1=NO[C@]2(C=C(Br)C3(OCCCO3)[C@H]3O[C@H]32)C1`: the z-score in experiment [1] is -0.706; in experiment [2], -0.175 (inactive); in experiment [3] it was -0.734 (inactive); in [5] it was -0.646 (inactive); in experiment [6] it was -0.847 (inactive); in experiment [7], 0.336 (inactive). The z-score in experiment [8] was 0.645 (inactive); in experiment [9], -0.549. Moreover, the composite z-score is -0.671 (inactive) in experiment [4] and 0.201 in experiment [10].
As for `Cc1ccc(S(=O)(=O)N[C@H]2COC(=O)CC=C[C@H](C)[C@@H](NS(=O)(=O)c3ccc(C)cc3)COC(=O)CC=C[C@@H]2C)cc1`, the z-score in experiment [1] was -0.0933; in [2], 1.32 (inactive); in [3], 0.418 (inactive); in experiment [5], -0.585 (inactive); in experiment [6], 1.34 (inactive); in experiment [7], 0.455 (inactive). The z-score in experiment [8] was 0.614 (inactive); in experiment [9], 0.0846. For the same molecule, the composite z-score in experiment [4] was -0.069 (inactive); in experiment [10] it was -0.146.
As to `CCOC(=O)[C@H](Cc1ccccc1)NC(=O)CCC1CC(OC(=O)NCc2ccc3c(c2)OCO3)CC2(CCCC(COC(=O)NCCc3ccccc3OC)O2)O1` (stereo not given in full), the z-score in experiment [1] was -0.23; in [2], 0.911 (inactive); in experiment [3], -0.32 (inactive); in experiment [5], 0.426 (inactive); in experiment [6], 0.824 (inactive); in [7], -0.0754 (inactive). Moreover, the z-score in experiment [8] is -0.731 (inactive); in [9] it was 0.0481. Besides, the results for the composite z-score in experiment [4] and in experiment [10] were 0.0964 (inactive) and -0.024, respectively.
As to `C=CC[C@@H]1C=C[C@H](ON=C(C)CCN2CCc3nc(-c4ccccc4)c(-c4ccccc4)cc3C2)[C@@H](CO)O1`, the z-score was -0.244 in experiment [1]; -1.96 (inactive) in [2]; -2.02 (inactive) in [3]; 0.0767 (inactive) in experiment [5]; 0.124 (inactive) in [6]; 0.921 (inactive) in experiment [7]. The z-score in [8] is 0.392 (inactive); in experiment [9], 0.365. For the same molecule, the figures for the composite z-score in [4] and in experiment [10] were -0.126 (inactive) and -0.12, respectively.
As to `Cc1ccc(S(=O)(=O)NC(CCc2ccccc2)CC(=O)C(C)(C)C)cc1` (stereo not given), the z-score in experiment [1] was 0.277; in experiment [2], -1 (inactive); in experiment [3], -0.146 (inactive); in [5] it was 0.143 (inactive); in experiment [6], 0.384 (inactive); in experiment [7], 0.628 (inactive). Besides, the z-score in [8] is 0.274 (inactive); in experiment [9], 0.159. Moreover, the composite z-score was 0.0379 (inactive) in experiment [4] and -0.195 in experiment [10].
`O=C1CCCC=C1C(O)CCCCBr` (stereo not given): the z-score in experiment [1] was -1.4; in [2] it was -17.6 (active); in experiment [3] it was -8.08 (active); in experiment [5] it was 1.43 (inactive); in experiment [6], -2.66 (inactive); in experiment [7], 0.48 (inactive). Further, the figures for the z-score in experiment [8] and in experiment [9] were 0.557 (inactive) and -4.3, respectively. Further, the results for the composite z-score in experiment [4] and in experiment [10] were -1.39 (inactive) and -0.193, respectively.
